High-throughput results (PubChem)
This excerpt belongs to a sample that is enriched for hits.
Pf apPOL inh = Pf-apPOL DNA polymerase inhibition | Recombinant Pf-apPOL, molecular beacon fluorescence, 1.5 h | inhibition, % at 10 µM | 0.25% of 210,000 active
mHTT-CaM PPI inh = inhibitors of human mutant huntingtin-calmodulin interaction; P42858; AlphaScreen His-mHTT/GST-CaM binding, luminescence; inhibition, % at 15 µM; 3.6% of 190,000 active; AID 1671202;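 note: 0% = both proteins with DMSO and 100% = one protein alone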
An asterisk follows results filed as active; x = not tested or not shown; ! = a repeat was not active. Cut-off read from the data, not from the text of the source: active = inhibition above about 50%; inactive = the rest.

SMILES | Pf apPOL inh | mHTT-CaM PPI inh
COc1cccc(C2CC(=O)Nc3cc(C)c(C)cc32)c1 (stereo unspecified) | -3.4 | 19.2
COc1ccc(Br)c(C(=O)NCC(O)c2cccc3ccccc23)c1 (stereo unspecified) | -4.4 | -14.2
Cc1ccc2oc(C(=O)N3CCN(c4cccc(C(F)(F)F)c4)CC3)cc2n1 | -9.9 | 72.2*
O=C(NCCCN1CCOCC1)c1cc2nc(-c3ccco3)cc(C(F)(F)Cl)n2n1 | -2.2 | 13.0
Cc1cc2[nH]c(C(=O)Nc3cccc(C)c3C)c(CN3CCOCC3)c2s1 | -8.9 | 52.9*
N#Cc1ccc(/C=C2\NC(=O)N(Cc3ccccc3F)C2=O)cc1 | -3.8 | 0.0
COc1cc(C(CCN2CCCC(C)C2)c2c(OC)cc(OC)c3c(C)cc(=O)oc23)cc(OC)c1OC (stereo unspecified) | -10.7 | 13.6
O=C(NCc1ccccc1)C1CC(=O)N(Cc2ccc(F)cc2)C1 (stereo unspecified) | -0.6 | -0.1
N#Cc1c(N)nc(SCC(=O)c2ccc(O)c(O)c2)c(C#N)c1-c1cccc(Cl)c1 | 3.5 | 85.0*
Cc1cccc(Nc2nc(-c3cccnc3)cs2)c1 | -3.8 | 8.1
N#CC1=C(N)OC2=C(C(=O)CC(c3ccccc3)C2)C1c1ccc(F)cc1 (stereo unspecified) | -2.6 | 4.2
CCOc1ccc(-c2nnc(Nc3ccc(OC)c(C(N)=O)c3)c3ccccc23)cc1 | -2.4 | 65.0*
CCOc1ccc(N=c2scc(-c3ccc(S(=O)(=O)N4CCCC4)cc3)n2CC)cc1 | -3.4 | 4.0
Cc1cccc(C(=O)Nc2ccc([N+](=O)[O-])c(NC(=O)c3cccc(C)c3)c2)c1 | 79.6* | 1.5
COc1ccc(C2CC(=O)Oc3c(C(C)C)ccc(C)c32)cc1 (stereo unspecified) | -7.1 | -35.5
COCCCNC(=O)CCS(=O)(=O)Cc1ccccc1F | -13.5 | -6.0
Cn1c(-c2ccccc2)nn(CCNC(=O)C2CCN(S(C)(=O)=O)CC2)c1=O | -12.0 | -9.8
COc1ccccc1NC(=O)N1CCC(c2nc(C(=O)N3CCOCC3)c(C)o2)CC1 | -4.5 | -0.9
Cc1cccc(N2CCN(C(=O)/C=C3\Sc4ccccc4NC3=O)CC2C)c1 (stereo unspecified) | 3.9 | 28.0
CCOC(=O)N1CCc2nn(CC(=O)Nc3cccc(C)c3C)c(=O)cc2C1 | 1.3 | 4.7
O=C(Nc1ccc2nc(-c3ccccn3)c(-c3ccccn3)nc2c1)N1CCCCC1 | -49.9 | 10.9
Nc1ccc2nc(-c3ccc(-c4nc5ccc(N)cc5[nH]4)cc3)[nH]c2c1 | 68.3* | 35.0
O=C1CCN(CCc2ccccc2)CCN1[C@H](CSc1ccccc1)c1ccccc1 | -0.1 | 100.2*
O=C(Nc1ccc2c(c1)OCO2)C1CCCN(c2cn[nH]c(=O)c2)C1 (stereo unspecified) | -1.7 | 62.6*
CCOC(CNC(=O)c1ccc2c(c1)ncn2-c1cc(Cl)ccc1OC)OCC | -4.2 | 53.0*
SMILES | Pf apPOL inh | mHTT-CaM PPI inh
CC1=NN(c2ccccc2)C(=O)/C1=C/c1ccc(-c2cccc([N+](=O)[O-])c2)o1 | -9.4 | 5.0
CC1CN(C(=O)Cc2ccccc2)CC1c1nc(-c2ccncc2)no1 (stereo unspecified) | 5.0 | -0.9
COc1ccc(C)cc1N1CCN(C(=O)NC(C)C)C(C)C1=O (stereo unspecified) | -0.7 | -0.7
COc1cc(O)c(C(CC(=O)N2CCCC2)c2ccc3c(c2)OCO3)c(OC)c1 (stereo unspecified) | -0.3 | 13.1
Cc1cccc(N=Cc2cc(Cl)cc(Cl)c2O)c1C | 6.4 | x
O=C1N=C(N2CCOCC2)S/C1=C\c1ccc(-c2ccccc2)o1 | -1.6 | 80.0*
CCNC(=O)c1cc2c(=O)n3ccccc3nc2n(Cc2ccco2)c1=N | 15.5 | 18.0
Clc1cccc(CN2CCN(c3cnn4cnnc4c3)CC2)c1 | 0.7 | 1.8
COc1ccc(CCNC(=O)C2CCCN(c3ccc(-c4ccco4)nn3)C2)cc1OC (stereo unspecified) | -7.1 | 1.8
O=C(CSc1nc2ccccc2o1)NCCSCc1ccco1 | 62.9* | x
Cc1c(Cl)c([N+](=O)[O-])nn1CCCC(=O)Nc1ccc(C#N)cc1 | -1.5 | 5.0
Cc1nc2nc(SCC(=O)O)nn2c(C)c1Cc1ccccc1 | 29.8 | -1.0
COc1ccc(NC(=O)N2CCC3(CC2)Nc2cc(F)ccc2-n2cccc23)cc1 | -3.2 | 66.5*
O=C(Nc1ccc(Cl)c(C(F)(F)F)c1)C(NS(=O)(=O)c1cccs1)c1ccccc1 (stereo unspecified) | -8.5 | 100.0*
CCOc1ccc(-c2csc(Nc3ccc(F)cc3)n2)cc1[N+](=O)[O-] | 0.4 | 90.6*
N#CC1=C(N)n2c(s/c(=C\c3ccco3)c2=O)=C(C#N)C1c1ccco1 (stereo unspecified) | -3.9 | 46.0
CCN(C)c1ccc(/C=C2/C(=O)N(c3ccc(C)c(C)c3)N=C2C)cc1 | 0.0 | 58.0*
O=c1cc(-c2ccc(O)cc2)oc2cc(O)cc(O)c12 | 6.5 | x
O=C1OC(c2ccc(Cl)cc2Cl)=N/C1=C\c1ccccc1[N+](=O)[O-] | -1.3 | -3.0
Cn1nc(C(=O)NCc2ccc(Cl)cc2)c2c1CCN(C(=O)c1ccco1)C2 | 4.6 | 4.7
O=C(O)c1ccc2c(c1)C1C=CCC1C(c1ccc(Cl)cc1Cl)N2 (stereo unspecified) | -4.3 | 67.0*
Cc1ccc(/C=C(\C#N)c2nc(-c3ccc(Br)cc3)cs2)o1 | -1.2 | 14.4
O=C(COc1ccccc1)NCc1cccnc1-c1ccccc1 | -13.6 | -9.7
Cc1ccc(C(=O)N2CCC(CCNS(=O)(=O)c3cccc4cccnc34)CC2)cc1 | -1.0 | 62.4*
CC(CN1CCCCCC1)C(=O)c1ccccc1 (stereo unspecified) | 2.1 | -5.7
SMILES | Pf apPOL inh | mHTT-CaM PPI inh
CCn1cc(C(=O)Nc2cccc(C(C)=O)c2)c2nn(-c3ccccc3)c(=O)c-2c1 | -1.5 | -16.5
Cc1ccc(-c2cc3c(=O)n(CC(=O)NCC4CCCO4)ncn3n2)cc1C (stereo unspecified) | -0.1 | -4.1
O=C(NC1CC1)c1ccccc1OCC1CCN(C(=O)c2cccc(F)c2)CC1 | 9.2 | 5.7
COc1ccc(S(=O)(=O)Nc2cc3sc(=O)oc3c3ccccc23)cc1 | 4.2 | 100.3*
COc1ccc(C(=O)N2CCc3cn(C)c4cccc(c34)C2)c(C)c1 | -2.1 | 30.0
Cc1ccc(-c2ccc(CN3C(CC(C)C)C(=O)N(Cc4cn(CCC5OCCO5)nn4)CCS3(=O)=O)cc2)cc1 (stereo unspecified) | -12.8 | 22.8
COc1ccc(Cl)cc1NC(=O)Cn1cc(OCc2ccc(C)cc2)c(=O)cc1C | -2.7 | -11.7
Cc1cccc(C2=NN(c3ccccc3)[C@@H](C(=O)N3CCOC3=O)[C@@H]2c2ccc([N+](=O)[O-])cc2)c1 | -4.0 | 54.4*
CCCS(=O)(=O)NCCc1csc(-c2ccc(OC)c(OC)c2)n1 | -16.0 | 3.1
O=[N+]([O-])c1ccc(C2Nc3cc(Br)ccc3C3C=CCC32)cc1 (stereo unspecified) | x | 40.0
CC(C)NC(=O)N1CCCC1c1ccccc1Cl (stereo unspecified) | -0.2 | 3.4
COc1cccc(C(=O)N2CCN(c3ccc(-c4ccccn4)nn3)CC2)c1OC | -3.5 | 100.1*
Cc1ccc(C(=O)NCC(C)NC(=O)c2ccc(C)o2)o1 (stereo unspecified) | -2.5 | -3.4
O=C(COc1ccc([N+](=O)[O-])cc1)Nc1ccc(-c2nc3ncccc3o2)cc1 | -2.1 | -1.0
CCOc1ccc(-c2csc3c(=O)n(CC(=O)OC)cnc23)cc1OCC | -12.2 | 5.3
O=C1C=C(c2ccccc2)OC(c2ccc(OCc3ccccc3F)cc2)O1 (stereo unspecified) | -4.7 | -16.0
Cc1nnc(N2C(=O)C(O)=C(C(=O)c3cccs3)C2c2ccccc2F)s1 (stereo unspecified) | -7.9 | 31.4
